Our source for the growth values is PubChem BioAssay (NCI).

Some test systems named below: T-47D breast; BT-549 breast; MDA-MB-435 melanoma; MCF7 breast; HCT-116 colon; HCC-2998 colon; KM12 colon.
What all share (test): NCI-60 one-dose screen, 48 h (100 = growth as untreated, 0 = no growth, -100 = all killed)
Common to all, as to conditions: 10 µM unless noted

About 83,000 compounds went through this panel and 20% of them were active in at least one assay; those are over-represented in the sample as a whole.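 Note: values are percent growth. 100 is the growth of untreated cells, values between 100 and 0 indicate rising inhibition; between -100 and 0 indicates cell death.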 Unmarked numbers belong to inactive results. The source made the active and inactive calls. How the source made its calls: active means growth percent below 10; inactive means the rest.

With `O=C1Nc2ccc(Cl)cc2/C1=C/c1ccc[nH]1`, the growth with T-47D breast was 13%; with BT-549 breast it was 48.7%; with MDA-MB-435 melanoma, 96.5%; in the assay with MCF7 breast, 16.2%; in the assay on HCT-116 colon it was 87.1%; in the assay on HCC-2998 colon it was 65.8%. Besides, the growth with KM12 colon was 13.5%.

With `CC1(C)CC[C@]2(CO)CC[C@]3(C)[C@](O)([C@H](O)C[C@@H]4[C@@]5(C)CCCNC(C)(C)[C@@H]5CC[C@]43C)[C@@H]2C1`, the growth in the assay with T-47D breast is 84.3%; in the assay with BT-549 breast, 98.8%; in the assay on MDA-MB-435 melanoma, 93.2%; with MCF7 breast, 91.7%; in the assay with HCT-116 colon, 71.3%; in the assay with HCC-2998 colon it was 58.4%. For the same compound, the growth in the assay with KM12 colon is 95%.

On to `O=CCCCOCc1ccccc1`, for which the growth with T-47D breast is 102%; in the assay on BT-549 breast it was 103%; in the assay on MDA-MB-435 melanoma, 107%; with MCF7 breast, 91.7%; in the assay on HCT-116 colon it was 105%; in the assay on HCC-2998 colon it was 94.2%. Moreover, the growth with KM12 colon is 102%.

Consider `CC(=O)c1ccc(-n2cc(CN3CCN(c4cc5c(cc4F)c(=O)c(C(=O)O)cn5C4CC4)CC3)nn2)cc1`, for which the growth in the assay on T-47D breast was 96.4%; in the assay on BT-549 breast, 102%; with MDA-MB-435 melanoma, 96.3%; in the assay with MCF7 breast it was 72.9%; with HCT-116 colon it was -9.74% (active); in the assay on HCC-2998 colon, 86%. Moreover, the growth with KM12 colon is 84.9%.

For `COC12C=C/C(=C(/C(=O)OCc3cncnc3)C(=O)CCCCCCCCC3(OC)C=C/C(=C(/C(=O)OCc4cncnc4)C(=O)CCCCCCCC1)O3)O2`, the growth is 10.2% in the assay on T-47D breast; -10.2% (active) in the assay with BT-549 breast; -49.8% (active) in the assay on MDA-MB-435 melanoma; 3.84% (active) in the assay with MCF7 breast; -63.8% (active) in the assay with HCT-116 colon; -77.5% (active) in the assay with HCC-2998 colon. The growth in the assay with KM12 colon is -89.2% (active).

As for `CCOc1ccc(/C=C/C(=O)c2cccc(OCCCOc3cccc(C(=O)/C=C/c4ccc(OCC)cc4)c3)c2)cc1`, the growth was 63.4% in the assay with T-47D breast; 92.1% with BT-549 breast; 79.7% in the assay with MDA-MB-435 melanoma; 84.5% in the assay with MCF7 breast; 81.7% with HCT-116 colon; 94.9% in the assay on HCC-2998 colon. In addition, the growth in the assay with KM12 colon was 93%.

Consider `N=C(N)c1ccc(-c2ccc(-c3ccccc3)o2)o1`, for which the growth with T-47D breast is 32.8%; with BT-549 breast it was 64.6%; in the assay on MDA-MB-435 melanoma, -32.9% (active); in the assay with MCF7 breast, 20.6%; with HCT-116 colon it was 19.4%; with HCC-2998 colon it was 46.9%. The growth with KM12 colon was 16.6%.

`CC(=O)c1c(Nc2cccc(F)c2)[nH]c2c(Cl)cc(Cl)c(Cl)c2c1=O`: the growth is -11.1% (active) in the assay on T-47D breast; 8.92% (active) in the assay with BT-549 breast; 2.08% (active) in the assay with MDA-MB-435 melanoma; 2.73% (active) in the assay on MCF7 breast; 5.08% (active) in the assay on HCT-116 colon; 10.7% in the assay on HCC-2998 colon. Besides, in the assay on KM12 colon, the growth is 4.18% (active).

In the case of `Cc1ccc(S(=O)(=O)c2nc(-c3ccccc3)oc2SCC(N)=O)cc1`, the growth in the assay with T-47D breast is 76.3%; with BT-549 breast, 106%; in the assay on MDA-MB-435 melanoma, 105%; in the assay with MCF7 breast, 96%; in the assay with HCT-116 colon it was 85.7%; in the assay on HCC-2998 colon it was 105%. Besides, the growth in the assay on KM12 colon was 97.9%.

On to `COc1cc(Cc2cc(-c3ccccc3)nn(Cc3ccccc3)c2=O)cc(OC)c1OC`, for which the growth with T-47D breast is 6.19% (active); in the assay on BT-549 breast, 53.8%; in the assay on MDA-MB-435 melanoma it was 44.9%; with MCF7 breast, 24.5%; with HCT-116 colon it was 23.3%; in the assay on HCC-2998 colon, 64.2%. In the assay on KM12 colon, the growth is 32.9%.

Turning to `c1cc(OCCCCCOc2cccc(-c3nc4ccccc4[nH]3)c2)cc(-c2nc3ccccc3[nH]2)c1`, the growth with T-47D breast was 12.2%; with BT-549 breast, 6.65% (active); in the assay with MDA-MB-435 melanoma it was 8.32% (active); with MCF7 breast, -2.42% (active); in the assay with HCT-116 colon it was 7.44% (active); in the assay with HCC-2998 colon, 14.2%. The growth in the assay with KM12 colon is 8.91% (active).

As to `CNC(=O)c1cc(Oc2ccc3c(c2)sc2nc(-c4cc(C(F)(F)F)cc(C(F)(F)F)c4)cn23)ccn1`, the growth is 30.6% in the assay with T-47D breast; 52.9% with BT-549 breast; 60.8% in the assay on MDA-MB-435 melanoma; 51.1% with MCF7 breast; 36.3% in the assay on HCT-116 colon; 74.3% with HCC-2998 colon. Also, the growth in the assay on KM12 colon is 69.5%.

In the case of `COc1ccc(Cl)cc1Nc1nc(C(F)(F)F)ccc1C(=O)N/N=C/c1ccc([N+](=O)[O-])cc1`, the growth in the assay with T-47D breast was 7.15% (active); in the assay with BT-549 breast, 18.6%; in the assay on MDA-MB-435 melanoma, 15.9%; in the assay with MCF7 breast, -8.58% (active); with HCT-116 colon, 11.3%; with HCC-2998 colon, -27.8% (active). For the same compound, the growth in the assay with KM12 colon was -3.54% (active).

In the case of `N#Cc1ccc(/C=C/c2cn(-c3ccccc3)nc2-c2cccc([N+](=O)[O-])c2)cc1`, the growth in the assay on T-47D breast was 75%; with BT-549 breast it was 40.5%; in the assay on MDA-MB-435 melanoma, 61.2%; with MCF7 breast it was 58.7%; in the assay on HCT-116 colon, 30.1%; with HCC-2998 colon, 82%. The growth in the assay with KM12 colon is 65.7%.

Turning to `O=C(C1=Cc2cc3ccccc3n2Cc2cnnn21)c1ccc(F)cc1`, the growth in the assay on T-47D breast was 95%; in the assay on BT-549 breast it was 94.9%; in the assay on MDA-MB-435 melanoma, 97.5%; in the assay with MCF7 breast, 94%; with HCC-2998 colon, 110%; in the assay on KM12 colon it was 90.8%.

In the case of `COc1cccc(CNc2c3ccccc3nc3ccccc23)c1OC`, the growth with T-47D breast was 47.5%; in the assay with BT-549 breast it was 59.7%; with MDA-MB-435 melanoma it was 46.3%; with MCF7 breast, 10.1%; in the assay on HCT-116 colon, 11.8%; in the assay on HCC-2998 colon, 38.3%. Also, the growth with KM12 colon was 52.4%.

For `COc1ccc(C(=O)/C=C/c2ccccc2)cc1S(N)(=O)=O`, the growth in the assay with T-47D breast was 77.6%; in the assay with BT-549 breast, 75.2%; with MDA-MB-435 melanoma, 96.5%; with MCF7 breast, 25%; in the assay with HCT-116 colon, 13.4%; in the assay with HCC-2998 colon, 95.2%. Also, the growth with KM12 colon is 38%.

Take `CCOC(=O)C#Cc1c(C(=O)OCC)nnn1[C@@H]1O[C@H](COC)[C@@H](OC)[C@H]1OC`: the growth with T-47D breast is 15.2%; in the assay with BT-549 breast, 98.7%; with MDA-MB-435 melanoma, 98.7%; in the assay on MCF7 breast, 8.52% (active); with HCT-116 colon, 84%; with HCC-2998 colon, 128%. For the same compound, in the assay on KM12 colon, the growth is 105%.
